Screening results (PubChem BioAssay)
G9a block – qHTS Assay for Inhibitors of Histone Lysine Methyltransferase G9a; actives 8.8% (n = 350,000); Histone-lysine N-methyltransferase EHMT2 (Homo sapiens), Q96KQ7; AID 504332, 2011; G9a H3K9 monomethylation, AlphaScreen, 2 h; Potency, µM (series often up to 102 µM), inactives show at the top dose activity, negative = inhibition, usual class: inhibitors; also: % is scaled to controls: 0 for no effect and ±100 for the full control effect; nearly all actives have a fitted effect of over 75% in size
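Chemiluminescent proximity detection of H3K9 monomethylation, read after 10 min bead incubation in the dark. Reaction: 20 nM G9a, 500 nM biotin-H3K9 peptide, 20 uM SAM cofactor, 2 h, room temperature, following 15 min enzyme-compound preincubation.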
Sfp inh – qHTS Assay for Inhibitors of Bacillus subtilis Sfp phosphopantetheinyl transferase (PPTase) | Biochemical Sfp PPTase activity, qHTS | Potency, µM, for the others: largest response in the series, negative = inhibition, most hits filed as inhibitors | actives 3.5% (n = 310,000) | AID 1490, 2009;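 also: the enzyme is Sfp with the accession as filed and its product quenches rhodamine fluorescence; 0% = enzyme reaction without inhibitor and -100% = no enzyme wells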
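Compounds were incubated with enzyme (final 15 nM) for 15 min at room temperature before substrate addition started the reaction. Fluorescence at 525 nm excitation, 598 nm emission was recorded immediately and after 30 minutes.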
BAZ2B block – qHTS Assay for Inhibitors of BAZ2B. Bromodomain adjacent to zinc finger domain protein 2B (Homo sapiens), Q9UIF8. AlphaScreen BAZ2B-H3K14Ac peptide displacement. Potency, µM (titrated, usually from 114 µM), for the others: top-dose activity change, negative = inhibition, most hits filed as inhibitors. actives 4.4% (n = 360,000). AID 504333, 2011; also: % is scaled to controls: 0 for no effect and ±100 for the full control effect; nearly all actives have a fitted effect of over 60% in size
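Inhibition is scored as reduced AlphaScreen emission. The BAZ2B/b-H3(5-23)K14Ac complex (50 nM each) in PBS pH 7.4, 0.01% Tween-20 meets compound (up to 110 uM) for 30 min at RT before bead addition.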
HP1b chromo inh – HTS for Inhibitors of HP1-beta Chromodomain Interactions with Methylated Histone Tails | actives 0.56% (n = 390,000) | Chromobox protein homolog 1 (Homo sapiens), P83916 | Potency, µM (doses to about 114 µM), without a hit: at the top dose activity change, negative = inhibition, usual class: inhibitors | AlphaScreen HP1-beta / biotin-H3K9me3 peptide binding | AID 540317, 2011; also: nearly all actives have a fitted effect of over 70% in size
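Compound inhibition of the preformed complex between 50 nM HP1-beta and 50 nM biotinylated H3K9me3 peptide was read by AlphaScreen. Buffer was PBS pH 7.4 with 0.01% Tween-20. Incubations ran 30 min at room temperature, with 10 ug/mL donor/acceptor beads.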
JMJD2A Tudor inh – qHTS Assay for Inhibitors of JMJD2A-Tudor Domain; Lysine-specific demethylase 4A (Homo sapiens), O75164; AlphaScreen JMJD2A-Tudor / H3K4me3 peptide binding; Potency, µM (series often up to 114 µM), inactives show top-dose activity change, negative = inhibition, most hits filed as inhibitors; actives 4.4% (n = 390,000); AID 504339, 2011; also: % is scaled to controls: 0 for no effect and ±100 for the full control effect; nearly all actives have a fitted effect of over 50% in size
L3MBTL1 block – qHTS Assay for the Inhibitors of L3MBTL1; Lethal(3)malignant brain tumor-like protein 1 (Homo sapiens), Q9Y468; AlphaScreen L3MBTL1–H3K9me1 peptide binding; Potency, µM (top dose mostly 57.1 µM), inactives show top-dose activity, negative = inhibition, hits mostly inhibitors; actives 0.66% (n = 230,000); also: % is scaled to controls: 0 for no effect and ±100 for the full control effect; nearly all actives have a fitted effect of over 60% in size
Target sequence (Q9Y468 whole entry, looked up): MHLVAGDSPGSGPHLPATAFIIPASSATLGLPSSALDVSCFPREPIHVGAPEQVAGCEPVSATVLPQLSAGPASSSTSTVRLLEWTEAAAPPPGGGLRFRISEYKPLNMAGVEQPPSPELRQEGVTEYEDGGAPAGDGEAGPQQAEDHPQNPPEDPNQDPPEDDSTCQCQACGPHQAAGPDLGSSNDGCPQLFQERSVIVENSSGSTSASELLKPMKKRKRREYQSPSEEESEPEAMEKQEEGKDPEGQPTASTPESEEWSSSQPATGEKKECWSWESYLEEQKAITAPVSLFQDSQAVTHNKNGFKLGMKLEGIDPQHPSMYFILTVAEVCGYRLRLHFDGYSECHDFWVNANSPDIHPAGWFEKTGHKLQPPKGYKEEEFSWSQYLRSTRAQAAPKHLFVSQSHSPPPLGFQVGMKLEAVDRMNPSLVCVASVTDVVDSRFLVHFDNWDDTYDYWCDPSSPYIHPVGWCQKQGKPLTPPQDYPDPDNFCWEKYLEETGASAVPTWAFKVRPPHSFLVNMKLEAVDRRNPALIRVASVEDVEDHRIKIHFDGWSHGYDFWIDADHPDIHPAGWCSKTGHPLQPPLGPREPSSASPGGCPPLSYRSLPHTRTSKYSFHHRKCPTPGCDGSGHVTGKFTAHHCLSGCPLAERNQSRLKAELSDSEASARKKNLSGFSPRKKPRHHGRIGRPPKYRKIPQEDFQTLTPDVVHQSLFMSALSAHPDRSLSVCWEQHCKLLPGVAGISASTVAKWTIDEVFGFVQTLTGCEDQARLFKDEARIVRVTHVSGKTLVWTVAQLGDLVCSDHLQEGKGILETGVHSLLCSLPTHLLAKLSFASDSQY
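Displacement of a biotinylated histone H3(1-15) peptide monomethylated at Lys9 (75 nM) from L3MBTL1 (50 nM) was measured by AlphaScreen after a 30 min room-temperature compound incubation; cefsulodin titration served as intraplate control.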
* hit, by the source's call; ? = inconclusive; . = not tested or not shown; [ ] = remark or other dose. The list is not random: actives were taken first. Their share in the collection is about 12%. Calls follow the shape of the dose curve; as a rule, active = well fitted curve in the direction sought with a large enough effect; inconclusive = small, poorly fitted or top-dose-only effect, or another doubt; inactive = no such curve, though single readings can be large; an effect the other way counts as inactive or inconclusive. Potency is read from the fitted curve at half-maximal effect.

SMILES | G9a block | Sfp inh | BAZ2B block | HP1b chromo inh | JMJD2A Tudor inh | L3MBTL1 block
CCCN1CCN(CCCNC(=O)Cn2c(-c3cccs3)cc3ccccc32)CC1 | -11.6%[59 µM] | . | -13.2% | 5.9% | -24.8% | .
Cc1ccn2c(c1)nc(=O)c1cc(S(=O)(=O)N3CCCCC3)c(Cl)cc12 | -4.5%[59 µM] | . | -14.6% | 42.2% | -1.1% | .
CCNc1ncc2nc(C)c(=O)n(Cc3cccs3)c2n1 | 12.4%[0.501 µM] | 20.6% | . | . | . | .
Cc1csc(N2CCN(c3cc4c(cc3Cl)nc(-c3ccncc3)n4CCCN3CCCC3)CC2)n1 | 10µM* | ? | ? | 3.4% | 56.2µM* | -20.8%
COc1ccc2c(c1)O[C@@H](c1cccc(C(F)(F)F)c1)[C@H](OC(=O)NCCOc1ccccc1)C2=O | . | -28.2% | . | . | . | .
COc1ccc(CCNC(=O)CCc2c(C)c3cc4c(C)coc4c(C)c3oc2=O)cc1OC | 0.0%[59 µM] | . | 2.5% | 34.5% | -18.9% | .
CCOC(=O)c1c(O)c(O)c(C(=O)OCC)n1-c1ccccc1 | 8.91µM* | 31.6µM* | -28.9% | -17.0% | 35.5µM* | 0.9%
CCOc1ccc(CCNC(=O)C2CCN(C(=O)N(C)C)CC2)cc1OCC | -5.7%[59 µM] | 8.9% | 2.1% | 9.9% | 89.1µM* | 7.7%
CCCC(C)NS(=O)(=O)c1ccccc1 (configuration not stated) | -0.8% | 0.1% | 12.3% | 37.9% | 6.6% | -8.4%
O=C(c1ccccc1)N1CCCC(c2ccc(Cl)cc2)=N1 | -1.0%[2.33 µM] | 79.4µM* | 16.1% | 41.0% | 14.1% | 12.0%
O=C(O)COc1ccccc1/C=N/NC(=O)CSc1nc2ccccc2c(=O)n1-c1ccc(Cl)cc1 | ? | 2.4% | 56.2µM* | 15.1% | ? | .
O=C(CCCc1ccccc1)NC1CC(=O)N(c2ccc(Cl)cc2)C1 (configuration not stated) | -13.8%[59 µM] | . | -1.2% | 59.0% | -12.7% | .
COC(=O)c1ccc(NC(=S)Nc2ccccc2)cc1 | -49.6%[59 µM] | 3.5% | 2.1% | 26.1% | -16.7% | ?
Cc1ccc(NC(=O)CC2Oc3ccccc3NC2=O)c(C)c1 (configuration not stated) | ? | -6.7% | 5.6% | 41.2% | -9.7% | .
N#Cc1nc(N2CCCCC2)nc(N2CCCCC2)n1 | . | . | . | 41.1%[57 µM] | 8.5%[57.1 µM] | .
CCOC(=O)c1[nH]c2ccccc2c1NC(=S)Nc1cccc(C)c1 | 39.8µM* | -28.8% | ? | -12.8% | ? | -6.3%
CCn1nc(-c2ccccc2C)nc2c(=O)n(C)c(=O)nc1-2 | . | . | . | 16.6%[57 µM] | -13.8%[57.1 µM] | .
Cc1ccc(S(=O)(=O)c2c(N)n(CCC(C)C)c3nc4ccccc4nc23)cc1 | -12.7% | 17.3% | 3.9% | 75.7% | 0.9% | .
CCOc1ccc(-n2c(-c3ccccc3)c[nH]c2=S)cc1 | 1.26µM* | -24.0% | -10.9% | 25.2% | ? | .
CC(=O)Nc1ccc2c(c1)C(=Nc1ccccc1)c1ccccc1-2 | . | . | . | -25.9%[57 µM] | 35.5µM* | .
CN1C(=O)/C(=C2\SC(N)=NC2=O)c2ccccc21 | ? | 56.2µM* | -29.9% | -6.1% | ? | .
O=C(CC(Nc1ccc(Cl)cc1Cl)C(=O)O)c1ccccc1 (configuration not stated) | ? | 14.1µM* | -16.9% | 21.4%[57 µM] | 5.9% | 5.3%
COc1ccc(N=C2SC(C(N)=O)CC(=O)N2Cc2ccc3c(c2)OCO3)cc1 (configuration not stated) | -4.1% | 11.7% | 79.4µM* | 9.4% | 79.4µM* | -24.1%
CCOC(=O)c1c(C)sc(-c2c(-c3ccc4c(c3)OCCO4)[nH]c3c2c(=O)[nH]c(=O)n3C)c1O | -24.6%[59 µM] | . | -34.5% | 20.8% | -12.3% | .
CSc1ccccc1NC(=O)c1cc2ncc(Br)cn2n1 | 35.5µM* | ? | 56.2µM* | -10.0% | ? | -3.6%[11.4 µM]
SMILES | G9a block | Sfp inh | BAZ2B block | HP1b chromo inh | JMJD2A Tudor inh | L3MBTL1 block
Cc1nn(Cc2ccc(F)cc2)c(C)c1NC(=O)c1cc2ncc(Br)cn2n1 | ? | 9.1% | ? | -8.3% | ? | -19.3%
Cn1cc(C=C2C(=O)OC3(CCCCC3)OC2=O)c2ccccc21 | . | -19.2% | -15.3% | 26.6% | -22.3% | -3.5%
CCNc1nnc(SCC(=O)c2cc(C)n(C3CC3)c2C)s1 | 50.1µM* | . | -9.9% | 7.3% | -33.1% | -4.4%
COc1cc2ncc(C(=O)c3ccc(C)cc3)c(N3CCCCC3)c2cc1OC | 8.91µM* | . | ? | -11.1% | 56.2µM* | .
COc1ccc2c(CNC3CCCCCC3)c(C(=O)O)n(Cc3ccc(C)cc3)c2c1 | ? | . | ? | 18.4% | -31.9% | .
Cc1cccc(NC(=O)CSc2cn(CC(=O)N3CCOCC3)c3ccccc23)c1C | 2.9%[59 µM] | . | ? | 44.0% | 6.2% | .
Cc1cc(NC(=O)c2cc(-c3ccc(Br)cc3)on2)nn1Cc1ccc(Cl)cc1 | -1.2%[59 µM] | . | -2.3% | 27.6% | -10.2% | .
COc1cccc(C2=Nn3c(nnc3-c3cccc(OC)c3OC)SC2)c1 | . | -4.9% | . | . | -29.0% | .
COC(=O)c1cnc2ccccc2n1 | -6.2%[59 µM] | 4.4% | 13.3% | 27.0% | -11.6% | 6.4%
COc1ccc(CCN2C(=O)CC(Cc3ccc(C)cc3)C2=O)cc1OC (configuration not stated) | -1.6%[0.501 µM] | 11.1% | 1.5% | -6.4% | 10µM* | -3.1%
Cc1ccc(S(=O)(=O)N(C)c2ccc(C(=O)NCc3ccccn3)cc2)cc1 | -2.3% | 6.1% | -6.7% | 47.4% | -10.3% | 8.0%
CCN(CC)CCCNC(=O)C1CCN(S(C)(=O)=O)CC1 | -12.3%[59 µM] | . | 1.6% | 24.0% | -12.8% | .
CN1CCN(c2ccc(S(=O)(=O)N3CCCCC3)cc2NC(=O)COc2ccc([N+](=O)[O-])cc2)CC1 | ? | . | 2.0% | -11.0% | -19.6% | -8.9%
Cc1ccc(NC(=O)C(NC2CCCc3ccccc32)c2ccccc2)c([N+](=O)[O-])c1 (configuration not stated) | 11.2µM* | -41.5% | 44.7µM* | 25.1µM* | 4.47µM* | -22.9%
CC1CCCCN1C(=O)COC(=O)c1cc([N+](=O)[O-])ccc1N (configuration not stated) | 39.8µM* | . | -26.3% | 3.5% | -7.9% | 4.9%
CCOc1ccc(NC(=O)N2CCC(n3c(=O)[nH]c4ccccc43)CC2)cc1 | -6.3% | 13.7% | -1.1% | 38.7% | -15.0% | .
